Assay results reported in PubChem BioAssay AID1345083 (National Center for Advancing Translational Sciences (NCATS), 2018).
The campaign covered roughly 94,000 compounds. About 6,200 (6.6%) were called active. Another 31% or so got no clear call; they are omitted. Calls follow the shape of the dose curve; as a rule, active = well fitted inhibition curve with a large enough effect; inconclusive = small, poorly fitted or top-dose-only effect; inactive = flat fitted curve, though single readings scatter. The sample as a whole holds a higher share of actives than the screen did.

Test: Cytotoxic Profiling in HEK 293 Cell Line of Diverse Libraries Using Quantitative High-Throughput Screening; also: nearly all actives have a fitted effect of over 60% in size
Conditions: HEK 293 viability, ATP luminescence (CellTiter-Glo), 48-72 h; series mostly up to 115 µM; activity change, negative = cytotoxicity: at the top concentration
Source text: Cell-based phenotypic screening is a commonly used approach to discover biological pathways, novel drug targets, chemical probes and high-quality hit-to-lead molecules. Many hits identified from high-throughput screening campaign are ruled out through a series of follow-up potency, selectivity/specificity, and cytotoxicity assays. Prioritization of molecules with little or no cytotoxicity for a more in-depth downstream evaluation influence the future direction of projects, so cytotoxicity profiling of the screening libraries at early stage is essential for increasing the likelihood of candidate success. In this study, we analyzed results from a cell-based cytotoxicity screening campaign, comprising nearly 10,000 compounds in NCATS annotated libraries, and over 100,000 compounds in a diversity library, evaluated in four normal cell lines (HEK 293, NIH 3T3, CRL-7250 and HaCat) and a cancer cell line (KB 3-1, a HeLa subline) with overall screening outcomes, hit rates, pan-activity and selectivity. For the annotated library, we also examined the primary targets and mechanistic pathways regularly associated with cell death. To our knowledge, this is the first study to use high-throughput screening to profile large libraries for cytotoxicity assessment in both normal and cancer cell lines. In summary, the results generated here constitutes a valuable resource for the scientific community and provides insight on identifying cytotoxic compounds with particular mechanisms of action, and prioritizing compounds with suitable cytotoxicity profile for further evaluation.
HEK 293 cells were seeded into white 1536-well plates using a Multidrop Combi peristaltic dispenser (ThermoFisher, Waltham, MA) at a density of 250 cells/well in 5 uL of medium respectively. A pintool (Kalypsys) was used to transfer 23 nL of compound solution to the 1536-well assay plates. After 48 or 72 hr incubation at 37 degree Celsius, 5% CO2 and 95% humidity, 2.5 uL of CellTiter-Glo (Promega) was dispensed into each well using a dispenser (Aspect Automation, St. Paul, MN) with solenoid valves (Lee Valves, Westbrook CT). Plates were left at room temperature for 10 min before imaging the ATP-coupled luminescence using a ViewLux microplate imager (PerkinElmer, Waltham, MA).
% is scaled to controls: 0 for no effect and ±100 for the full control effect; potency is read from the fitted curve at half-maximal effect.

Row | SMILES | activity change, negative = cytotoxicity | outcome | Potency
1 | C=CCN1CCN(C(=O)C2CCCN(C(=O)c3ccccc3)CCC(=O)NCC2)CC1 (stereo not drawn) | 4.32% (inactive) | – | –
2 | O=C1CCN(C(=O)C2CCN(S(=O)(=O)Cc3ccccc3)CC2)CCCCCCN1 | -1.97% (inactive) | – | –
3 | Cc1nn2c(c1-c1ccccc1-c1ccccc1)N(CC1CC1)CCC2 | – | – | 2.82 µM (active)
4 | COCC1CN(C(=O)c2ccc(C#N)cc2)CC12CCOCC2 (stereo not drawn) | 4.38% (inactive) | – | –
5 | CCN1CC2(CCN(C(=O)[C@H]3Cc4ccccc4CN3)CC2)CC1=O | -15% (inactive) | – | –
6 | COc1cc(CN2CCC3(CC2)CC(O)CCO3)ccc1F (stereo not drawn) | 1.59% (inactive) | – | –
7 | O=C1CC2(CCN(C(=O)c3ccccc3)C2)Nc2ccccc2N1 (stereo not drawn) | -16% (inactive) | – | –
8 | Cc1ccccc1CN1CCC(N2CCCC(C(=O)NC3CC3)C2)CC1 (stereo not drawn) | -0.659% (inactive) | – | –
9 | COc1ccc(O[C@H]2COCCN(Cc3nccn3C)C2)cc1 | -11.1% [at 172 µM] (inactive) | – | –
10 | CC(C)CCN1CCC2(CC1)C(=O)NCN2Cc1ccc(Cl)cc1 | 1.53% (inactive) | – | –
11 | CCN(CC)C1CCOC2(CCN(C(=O)c3ccncc3)CC2)C1 (stereo not drawn) | -7.62% (inactive) | – | –
12 | c1cc2c(cc1-c1n[nH]c(C3CCOCC3)n1)OCO2 | 4.32% (inactive) | – | –
13 | COc1ccc(-c2ccnc(N[C@H]3CO[C@H]4[C@@H]3OC[C@H]4OC(=O)Nc3cccc4ccccc34)n2)cc1 | – | – | 39.8 µM (active)
14 | COc1ccc(CNC(=O)C[C@@H]2CCNC[C@@H]2Cc2cc(-c3ccc(C(C)(C)C)cc3)on2)cc1OC | – | – | 25.1 µM (active)
15 | CNC(=O)[C@@H]1CN(C(=O)Cn2c(=O)oc3ccccc32)C[C@H]1c1n[nH]c(C)n1 | 3.76% (inactive) | – | –
16 | O=[S+]1([O-])NC2(CCN(Cc3ccccc3)CC2)COc2ccccc21 | -3.51% (inactive) | – | –
17 | CC(C)CC(=O)NCC1Cn2cccc2CN1Cc1ccccc1 (stereo not drawn) | -15.5% (inactive) | – | –
18 | COc1cccc(CNC(=O)Cn2ccn3nc(-c4ccc(F)cc4)c(CO)c3c2=O)c1 | – | inactive | –
19 | COc1ccc(CC2CCOC3(CCN(C(=O)NCC(C)C)CC3)C2)cc1 (stereo not drawn) | – | – | 39.8 µM (active)
20 | C[C@H](C(=O)N1Cc2ccccc2CC2(CCN(Cc3ccncc3)CC2)C1)c1ccccc1 | – | – | 50.1 µM (active)
21 | CCCNC(=O)N1CCCC1c1nc(C2CCOCC2)no1 (stereo not drawn) | – | inactive | –
22 | COc1ccccc1-c1cnc(NC(=O)c2ccc(Cl)cc2)c2c1CCO2 | – | – | 63.1 µM (active)
23 | CCN(C1CCN(C)CC1)C1CN(C(=O)c2nccc3ccccc23)C1 | -0.681% (inactive) | – | –
24 | O=C1CCN(S(=O)(=O)c2cccc(F)c2)CCCC(C(=O)NCc2ccccc2)CCN1 (stereo not drawn) | -20.4% (inactive) | – | –
25 | c1c[nH]c(CNC[C@H]2Cn3ccnc3CO2)n1 | -7.47% [at 230 µM] (inactive) | – | –
26 | COc1ccc(CNC(=O)N2CC3CN(C)CC(C2)O3)cc1 | -1.63% (inactive) | – | –
27 | COCc1cc(CN2C[C@H](NC(=O)CO)[C@@H](C3CC3)C2)ccc1OC | – | inactive | –
28 | CN1Cc2ccc(CN(C)C(=O)C3CCN(Cc4ccco4)CC3)cc2C1 | – | inactive | –
